This is a sample that favours compounds with a hit; in the whole collection about 4% have one here.
Anthrax LF inh2: anthrax lethal factor protease inhibition. inhibition, % at 10 µM. AID 588501. actives 0.12% (n = 360,000). multiplex microsphere protease cleavage assay, LF. P15917; also: plate controls were buffer without enzyme for full effect and enzyme alone for no effect
Target sequence (P15917 whole entry, looked up): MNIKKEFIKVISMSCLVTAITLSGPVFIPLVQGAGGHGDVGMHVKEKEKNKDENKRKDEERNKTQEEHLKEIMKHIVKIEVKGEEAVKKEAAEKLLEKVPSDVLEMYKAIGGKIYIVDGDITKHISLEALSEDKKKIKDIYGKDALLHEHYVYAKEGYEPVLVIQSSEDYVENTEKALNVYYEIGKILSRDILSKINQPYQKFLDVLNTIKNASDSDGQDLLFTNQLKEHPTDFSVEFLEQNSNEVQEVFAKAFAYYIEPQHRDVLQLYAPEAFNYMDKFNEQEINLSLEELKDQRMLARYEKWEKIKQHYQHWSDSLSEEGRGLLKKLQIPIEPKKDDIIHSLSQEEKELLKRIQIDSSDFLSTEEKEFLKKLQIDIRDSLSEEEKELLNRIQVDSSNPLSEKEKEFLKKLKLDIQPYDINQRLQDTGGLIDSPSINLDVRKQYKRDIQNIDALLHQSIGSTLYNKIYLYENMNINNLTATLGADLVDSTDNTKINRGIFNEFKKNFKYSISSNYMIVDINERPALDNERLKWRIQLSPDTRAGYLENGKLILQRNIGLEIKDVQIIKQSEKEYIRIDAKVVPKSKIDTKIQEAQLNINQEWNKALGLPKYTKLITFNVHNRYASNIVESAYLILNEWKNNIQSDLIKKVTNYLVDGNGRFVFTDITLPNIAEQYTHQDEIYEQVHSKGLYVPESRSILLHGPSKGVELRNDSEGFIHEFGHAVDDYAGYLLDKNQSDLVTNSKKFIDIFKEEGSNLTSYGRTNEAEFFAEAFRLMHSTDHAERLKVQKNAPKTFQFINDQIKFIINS
MazEF act: increases E. coli MazEF RNase cleavage of RNA | P0AE70 | FAM/BHQ RNA-DNA oligo cleavage fluorescence, 5 h | activation, % at 20 µM | actives 0.32% (n = 350,000) | AID 504720; in the data active = activation above about 50%
BoNT-F LC inh: blocks Botulinum neurotoxin F light chain protease; Multiplex microsphere protease cleavage assay, flow cytometry; inhibition, % at 10 µM; actives 0.22% (n = 360,000); AID 588497; in the data active = inhibition above about 35%, passing the limit was not always enough; inconclusive = no clear call, values can overlap the other calls; also: plate controls were buffer without enzyme for full effect and enzyme alone for no effect
VHR inh abs: inhibitors of human VHR1 phosphatase (DUSP3); recombinant VHR phosphatase, pNPP absorbance; inhibition, % at 13.3 µM; actives 0.52% (n = 290,000); AID 1654; in the data active = inhibition above about 50%
Bead autofluor: flagged as autofluorescent in microsphere protease counterscreen; compound autofluorescence counterscreen, microsphere flow cytometry; active compounds read high; fluorescence intensity (test concentration not listed); actives 3.1% (n = 360,000); AID 624483; in the data active = fluorescence intensity above about 16000; inconclusive = no clear call, values can overlap the other calls
BoNT A protease: inhibitors of Botulinum neurotoxin A light chain protease; multiplex microsphere protease substrate cleavage, flow cytometry; inhibition, % at 10 µM; actives 0.17% (n = 360,000); AID 588499; also: plate controls were buffer without enzyme for full effect and enzyme alone for no effect
Numbers without * were called inactive. Rule as the data show it, unless noted: active = inhibition above about 30%; inconclusive = no clear call, values can overlap the other calls; inactive = below that.

What do the screens show for `CC(C)C1C(=O)N(Cc2cn(CCC3OCCCO3)nn2)CCS(=O)(=O)N1Cc1ccc(-c2cccc(N(C)C)c2)cc1` (stereo not drawn)?
Anthrax LF inh2: -2; MazEF act: 0; BoNT-F LC inh: -3; Bead autofluor: 3418; BoNT A protease: 0

Results for CC(NS(=O)(=O)c1cccc(Cl)c1)C(=O)Nc1ccc(-c2nc3ccccc3s2)cc1 (stereo not drawn) ?
Anthrax LF inh2: 1; MazEF act: -2; BoNT-F LC inh: 14; VHR inh abs: -8; Bead autofluor: 4173; BoNT A protease: 2

What do the screens show for `CCc1ccc(C(=O)C23CN4CN(CN(C4)C2)C3)cc1`?
Anthrax LF inh2: 3; MazEF act: 5; BoNT-F LC inh: -3; VHR inh abs: 8; Bead autofluor: 13062; BoNT A protease: 0

How did COC(=O)c1sccc1-c1ccc(/C=N/OC(=O)c2ccccc2)o1 do in these assays?
Anthrax LF inh2: -3; MazEF act: -3; BoNT-F LC inh: 5; VHR inh abs: 6; Bead autofluor: 20465*; BoNT A protease: 6

What do the screens show for `Cc1ccc(S(=O)(=O)N2CCCN(S(=O)(=O)c3ccc4c(c3)OCCO4)CC2)cc1`?
Anthrax LF inh2: -7; MazEF act: -3; BoNT-F LC inh: -15; VHR inh abs: -11; Bead autofluor: 26607*; BoNT A protease: -11

What do the screens show for `CCN(C(=O)Cn1cc(C(=O)C(=O)N2CCOCC2)c2ccccc21)c1ccccc1`?
Anthrax LF inh2: 4; MazEF act: 2; BoNT-F LC inh: -6; VHR inh abs: 47; Bead autofluor: 4793; BoNT A protease: -2

How did CCNC(=O)CSc1nnc(-c2cccs2)o1 do in these assays?
Anthrax LF inh2: -2; MazEF act: 9; BoNT-F LC inh: -2; VHR inh abs: 34; Bead autofluor: 4941; BoNT A protease: -1

How did Cc1cc(C(=O)NCCCOC(C)C)c2ccccc2n1 do in these assays?
Anthrax LF inh2: 1; MazEF act: 0; BoNT-F LC inh: 2; VHR inh abs: 50*; Bead autofluor: 22118*; BoNT A protease: 0

Results for Cc1ccccc1OCCSc1nc2ncnc(N)c2[nH]1 ?
Anthrax LF inh2: 5; MazEF act: 15; BoNT-F LC inh: -1; VHR inh abs: 27; Bead autofluor: 4179; BoNT A protease: 0

Results for Cc1nn(Cc2ccccc2)c(C)c1NC(=O)c1cc(-c2ccco2)on1 ?
Anthrax LF inh2: 2; MazEF act: 3; BoNT-F LC inh: 0; VHR inh abs: 53*; Bead autofluor: 20385*; BoNT A protease: 2

How did COc1ccc(C(=O)N2CCCC(c3nc(-c4cccs4)no3)C2)cc1OC (stereo not drawn) do in these assays?
Anthrax LF inh2: -1; MazEF act: 6; BoNT-F LC inh: -7; VHR inh abs: 32; Bead autofluor: 25010*; BoNT A protease: -4

What do the screens show for `CCc1c(C)sc(NC(=O)c2cc(-c3cc(OC)ccc3OC)on2)c1C#N`?
Anthrax LF inh2: -2; MazEF act: 1; BoNT-F LC inh: 6; VHR inh abs: 19; Bead autofluor: 21969*; BoNT A protease: 4

What do the screens show for `CC(C)C(NS(=O)(=O)c1cccc2nsnc12)C(=O)Nc1nccs1` (stereo not drawn)?
Anthrax LF inh2: -3; MazEF act: 7; BoNT-F LC inh: 0; VHR inh abs: 25; Bead autofluor: 4594; BoNT A protease: 0

How did Cc1cc(C)cc(C(=O)Oc2coc(CSc3nnc(NC(=O)C4CC4)s3)cc2=O)c1 do in these assays?
Anthrax LF inh2: -1; MazEF act: 7; BoNT-F LC inh: 5; VHR inh abs: 16; Bead autofluor: 2288; BoNT A protease: 38*

How did CCN1CCN(Cc2c(OC)ccc3ccccc23)CC1 do in these assays?
Anthrax LF inh2: 0; MazEF act: 6; BoNT-F LC inh: 4; VHR inh abs: 6; Bead autofluor: 19532*; BoNT A protease: 4

How did O=C(NCCCN1CCCC1=O)c1ccc2c(=O)n(Cc3ccco3)c(=S)[nH]c2c1 do in these assays?
Anthrax LF inh2: 0; MazEF act: 10; BoNT-F LC inh: inconclusive; VHR inh abs: 4; Bead autofluor: 4428; BoNT A protease: -3

What do the screens show for `Cc1ccc(-c2nnn(CC(=O)N(c3ccccc3)C(C(=O)NC3CCCC3)c3ccncc3)n2)o1` (stereo not drawn)?
Anthrax LF inh2: -6; MazEF act: 2; BoNT-F LC inh: -7; VHR inh abs: -5; Bead autofluor: 4084; BoNT A protease: -4

How did O=C1CN(C(=O)c2ccccc2C(=O)O)c2ccccc2N1 do in these assays?
Anthrax LF inh2: -9; MazEF act: 14; BoNT-F LC inh: -1; VHR inh abs: 11; Bead autofluor: 3318; BoNT A protease: -2

Screens as filed in PubChem BioAssay.
